Hit rate of the full screen: of about 2,100 compounds, about 590 (28%) were called active. Roughly 42% stayed inconclusive and do not appear here. Calls come from the whole dose curve; as a rule, active = well fitted inhibition curve with a large enough effect; inconclusive = small, poorly fitted or top-dose-only effect; inactive = flat fitted curve, though single readings scatter. Some of the results follow.
The compounds below were run against DNA dC->dU-editing enzyme APOBEC-3F (Homo sapiens) (UniProt Q8IUX4) (assay: qHTS for inhibitors of Vif-A3F interactions: Cherry picks). Details: HeLa A3F-eYFP + Vif (tagged APOBEC3F with the HIV-1 protein that degrades it), eYFP fluorescence, 24 h.
From the text: The recent discovery and characterization of host restriction factors, which provide a potent defense to invading retroviruses, has provided new targets for antiviral drug development. APOBEC3G (A3G) and APOBEC3F (A3F) are potent cytidine deaminases that block HIV-1 replication; HIV-1 expresses the Vif protein, which counteracts A3G and A3F by binding to them and inducing their proteasomal degradation. The Vif-A3G and Vif-A3F interactions provide two potential targets for development of small molecules which can interfere with the ability of Vif to degrade A3G or A3F. […] To identify inhibitors that can interfere with Vif mediated degradation of A3G and A3F, we have developed Hela cell lines that stably express A3G or A3F tagged with eYFP at the C-terminal end (A3G-eYFP or A3F-eYFP, respectively) and Vif. In the absence of an inhibitor, Vif induces degradation of A3G-eYFP and A3F-eYFP, and the cells are not fluorescent. In the presence of an inhibitor, it is expected that Vif will be unable to degrade A3G-eYFP and/or A3F-eYFP, resulting in an increase in yellow fluorescence. In this assay, Vif A3F was screened against the cherry picks ordered from the MLSMR. NIH Chemical Genomics Center [NCGC] NIH Molecular Libraries Probe Centers Network [MLPCN] MLPCN Grant: MH093245 Assay Submitter (PI): Vinay Pathak, National Cancer Institute
A3F-Vif cells were harvested from T225 flask and resuspended in phenol free OPTI-MEM medium with 5% FBS. Then 5 uL of 140,000 cells/mL resuspended cells was dispensed into each well of low base Aurora COC 1,536-well plates (black walled, clear bottom) using a Multidrop Combi dispenser. After overnight culture at 37 deg C with 5% CO2, a total of 23 nL of compounds at 5 selected concentrations from the NPC or positive control (2 mM stock of MG132) in DMSO was transferred to each well of the assay plate using a pintool (Kalypsys, San Diego, CA), and the plates were further incubated at 37 deg C with 5% CO2 for 24 hours. After that, the plates were measured on Acumen Explorer (TTP Lab Tech). The fluorescence was detected by 488 nm/Ex and […].
Note: nearly all actives have a fitted effect of over 70% in size.
Potency is the fitted concentration of half-maximal effect.
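Throughout, for max response: % of control where 0% means no effect; active compounds raise eYFP fluorescence by blocking Vif-driven A3F loss.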

Sequence of DNA dC->dU-editing enzyme APOBEC-3F (Homo sapiens) (Q8IUX4 whole entry, looked up): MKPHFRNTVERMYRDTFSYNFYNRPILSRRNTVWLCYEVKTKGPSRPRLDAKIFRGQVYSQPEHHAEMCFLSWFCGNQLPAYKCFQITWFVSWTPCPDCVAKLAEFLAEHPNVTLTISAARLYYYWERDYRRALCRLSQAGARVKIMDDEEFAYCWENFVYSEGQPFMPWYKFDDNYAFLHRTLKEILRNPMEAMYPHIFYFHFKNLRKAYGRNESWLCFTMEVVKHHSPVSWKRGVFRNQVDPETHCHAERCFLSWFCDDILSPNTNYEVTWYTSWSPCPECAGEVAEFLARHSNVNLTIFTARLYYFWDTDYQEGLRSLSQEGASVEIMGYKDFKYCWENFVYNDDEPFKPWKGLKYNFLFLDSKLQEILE

Structure (SMILES)	max response	Potency
COc1ccccc1CNC(=O)c1ccc2nc3[nH]c4ccccc4c3nc2c1	-25.8% (inactive)	–
S=C(Nc1cccc2ccccc12)NN1CCCCCC1	0.0404% (inactive)	–
Cc1ccc(/C=C/c2ccc(N(C)C)cc2)[n+](C)c1	–	8.86 µM (active)
CCOC(=O)c1c(C)oc2ccc(N(C(=O)c3ccncc3)S(=O)(=O)c3ccc(Br)cc3)cc12	-14.4% (inactive)	–
CCOC(=O)c1cnc(-n2nc(C)cc2C)nc1NNc1cc(C)nc(-c2ccccc2)n1	0.647% (inactive)	–
Cc1sc(NC(=O)c2sc3nc4c(C)cccc4cc3c2N)c(C#N)c1C	–	17.7 µM (active)
CCn1c(/C=C/c2ccc([N+](=O)[O-])o2)nc2ccccc2c1=O	–	3.26 µM (active)
Cc1ccc2nc(/C(C#N)=C/c3ccc(-c4ccccc4C(=O)O)o3)[nH]c2c1	-7.06% (inactive)	–
CCCN1C(=O)/C(=C\C=C2\N(CC)c3ccccc3C2(C)C)SC1=S	–	2.06 µM (active)
CC[N+](C)(C)c1ccc(/C=C/c2ccncc2)cc1	–	4.11 µM (active)
COc1cc(OC)c(/C=C/c2ccnc3ccccc23)c(OC)c1	–	14.6 µM (active)
Cc1ccc(NC(=O)C(=Cc2ccc(C(=O)O)cc2)C(=O)Nc2ccc(C)cc2C)c(C)c1	–	5.59 µM (active)
Cc1ccc(S(=O)(=O)CCSc2nc(C)cc(C(F)(F)F)c2C#N)cc1	–	15.8 µM (active)
N#CCSc1ccccc1NC(=O)COc1ccc(-c2nnco2)cc1	–	17.7 µM (active)
CCCC(=O)NC(c1ccc(OC)cc1)c1ccc2cccnc2c1O (configuration not stated)	0.49% (inactive)	–
CCCC(=O)NC1=C(Cl)C(=O)c2ccccc2C1=O	5.27% (inactive)	–
COc1cccc(-c2ccc3c(N)c(C(=O)c4ccc(Cl)cc4)sc3n2)c1	–	18.4 µM (active)
CCCCCCN1C[C@H](O)[C@@H](n2cc(COC(=O)c3ccccc3)nn2)C[C@@H]1c1ccc(C)cc1	-0.173% (inactive)	–
CC(C)C1C(=O)N(Cc2cn(CCC3OCCCO3)nn2)CCS(=O)(=O)N1Cc1ccc(-c2cccc(CO)c2)cc1 (configuration not stated)	-10.5% (inactive)	–
NC(=O)c1ccc(NC(=O)C#Cc2ccccc2)cc1	-20.2% (inactive)	–
COc1ccc(NC(=O)C2Cc3c(-c4cccc(C(C)=O)c4)ccnc3O2)cn1 (configuration not stated)	-25.1% (inactive)	–
CCN(c1ccc(NC(=O)CCc2nc3sc4c(c3c(=O)[nH]2)CCCC4)cc1)C(C)C	-16.9% (inactive)	–
Cc1cc(/C=C2\SC(=S)N(Cc3ccco3)C2=O)c(C)n1-c1ccccc1	–	18.4 µM (active)

Structure (SMILES)	max response	Potency
CCCCN1C(=O)c2cccc3cc(O)cc(c23)C1=O	-4.14% (inactive)	–
O=C(NCc1cccc(F)c1)c1cccc2c1C(=O)c1ccc(N3CCCC3)cc1S2(=O)=O	–	14 µM (active)
O=C(NCc1ccco1)C1Cc2c(-c3cccc(F)c3)ccnc2O1 (configuration not stated)	-27.2% (inactive)	–
CC1(C)CC(=O)C(C=Nc2cc(C(=O)c3ccccc3)ccc2N)=C(O)C1	-20.7% (inactive)	–
Cc1nnc(SCC(=O)NCc2ccccc2F)c2nn(-c3ccc(Cl)cc3)c(C)c12	–	16.4 µM (active)
COC(=O)[C@@]1(Cc2ccccc2)[C@@H]2C(=CC(=O)[C@H]2CC(=O)C(=O)N(C)C)CN1C(=O)c1ccccc1	-26.2% (inactive)	–
CC1=C/C(=C\C=C(C#N)C#N)N(C)c2ccccc21	–	2.31 µM (active)
CCc1ccc2nc(SCC(=O)Nc3ccccc3N3CCOCC3)c(C#N)cc2c1	–	1.46 µM (active)
C=CCOC(=O)C1=C(C)NC(C)=C(C(=O)OCC=C)C1c1cn(-c2ccccc2)nc1-c1ccco1	0.509% (inactive)	–
Cc1[nH]c2ccccc2c1/C=C/C(=O)c1ccccc1	–	20.6 µM (active)
CC(=O)Nc1cccc(-c2ccnc3c2CC(C)(C(=O)NCc2cccs2)O3)c1 (configuration not stated)	-24.8% (inactive)	–
Cc1cc(NC(=O)/C(C#N)=C\c2ccc(-c3ccc(SC(F)F)cc3)o2)n(-c2ccccc2)n1	–	9.2 µM (active)
CCN(CC)c1ccc2cc(-c3nc(-c4cc(OC)c(OC)c(OC)c4)no3)c(=O)oc2c1	–	0.366 µM (active)
COc1ccc2nc(SCC(=O)N3CC(=O)Nc4ccccc43)c(C#N)cc2c1	–	10.3 µM (active)
O=C(Cc1nc2ccccc2[nH]c1=O)c1ccc(Cl)cc1	–	18.4 µM (active)
CN(C)c1ccc(/C=C/c2ccnc3ccc(-c4ccccc4)cc23)cc1	–	2.31 µM (active)
Cc1ccc(O)c(Nc2c3ccccc3nc3ccccc23)c1	-0.294% (inactive)	–
Cc1cccc(CN2C(=O)N/C(=C/c3ccc(C)s3)C2=O)c1	–	9.94 µM (active)
CNC(=S)N/N=C(\C)c1ccc(Cl)s1	-3.1% (inactive)	–
CCN(CC)c1ccc(C=NNc2ccc([N+](=O)[O-])cn2)cc1	-25.4% (inactive)	–
COc1ccc(N2C(=O)NC3CC2(C)Oc2ccccc23)cc1OC (configuration not stated)	-29.4% (inactive)	–
COc1ccccc1-c1c(C#N)c(N)nc2c1CCc1ccccc1-2	-14.7% (inactive)	–
Nc1nc(-c2cc(O)ccc2[N+](=O)[O-])cc(-c2ccccc2)c1[N+](=O)[O-]	–	12.5 µM (active)

Structure (SMILES)	max response	Potency
Cc1c(NC(=O)c2csc3c2CCCC3)c(=O)n(-c2ccccc2)n1C	0.352% (inactive)	–
COc1ccc(C(=O)Nc2cc(C(C)=O)c(/C=C/N(C)C)oc2=O)cc1	–	11.2 µM (active)
O=C(NCc1cccnc1)c1ccc([N+](=O)[O-])o1	-20.4% (inactive)	–
CCOc1ccc2nc(NC(=O)c3nc(SC(C)C)ncc3Cl)sc2c1	-25.8% (inactive)	–
CC[n+]1cc(C)ccc1/C=C/c1ccc(N(C)C)cc1	–	8.86 µM (active)
CN(C)c1ccc(/C=C(\C#N)c2nc3ccccc3c(=O)[nH]2)cc1	–	0.731 µM (active)
CCn1c(CNC(=O)c2cc(OC)c(OC)c(OC)c2)cc2cc(C)ccc21	2.52% (inactive)	–
COc1ccc(N/C=C2\C(=O)CCc3c2oc2cc(Cl)c(O)c(Cl)c32)cc1	-28.6% (inactive)	–
COc1ccc(C(C)(O)c2nc(-c3ccccc3OC)cs2)cc1 (configuration not stated)	-27.4% (inactive)	–
CC1(C)COC(Cn2c3ccccc3c3ccccc32)O1 (configuration not stated)	-25.3% (inactive)	–
CN1CCC(OC(=O)c2cc3cc(Cl)cc(Cl)c3oc2=O)CC1	3.05% (inactive)	–
COc1cc(/C=C/C(=O)c2ccc3c(c2)OCCO3)cc(Br)c1OCC(=O)N(C)C	–	15.8 µM (active)
Cc1nc2c3cc(F)ccc3n(Cc3ccccc3F)c2s1	–	14 µM (active)
CSc1ccc(/C=N/NC(=O)c2ccccc2Cl)cc1	-22.8% (inactive)	–
Cc1ccc2c(c1C)NC(=O)CC(c1ccccc1O)=N2	0.01% (inactive)	–
CCN(CC)c1ccc(/C=C(/C#N)c2nc3ccccc3[nH]2)c(OC(C)C)c1	–	2.06 µM (active)
Cc1c(N=C2N=C(NC(=O)c3cccs3)c3ccccc32)c(=O)n(-c2ccccc2)n1C	–	15.8 µM (active)
COc1ccc(NC(=O)CSc2ccc3c4c(cccc24)C(=O)c2ccccc2-3)cc1	–	8.2 µM (active)
COc1ccc(N/C=C/C(=O)c2sc(-c3ccccc3)nc2C)cc1	-17.8% (inactive)	–
CC12CC3CC(C)(C1)CC(C(=O)NC(=S)N1CCOCC1)(C3)C2	4.69% (inactive)	–
C=C(C(=O)c1ccccc1)C(C)C(=C)C(=O)c1ccccc1	–	12.5 µM (active)
O=C(Nc1cc(Cl)cc2c1-c1ccc(Cl)cc1C2O)C(Cl)Cl (configuration not stated)	-15.3% (inactive)	–
COc1ccccc1N=C1NC(=O)/C(=C/c2ccc(N(C)C)cc2)S1	–	4.11 µM (active)

Structure (SMILES)	max response	Potency
COc1ccccc1NC(=O)Cc1ccc(-c2ccccc2)cc1	3.04% (inactive)	–
CCN1C(=O)/C(=C/C=C2\N(CC)c3cc(S(=O)(=O)N(C)C)ccc3N2c2ccccc2)SC1=S	-29.7% (inactive)	–
N#C/C(=C/c1ccc2c(c1)OCO2)C(=O)Nc1ccc(O)cc1	-28.5% (inactive)	–
COc1ccc(-n2c(O)c(/C=N/NS(=O)(=O)c3cccc([N+](=O)[O-])c3)c3ccccc3c2=O)cc1OC	–	17.7 µM (active)
Cn1nnnc1SCc1nc2scc(-c3ccc(Cl)cc3)c2c(=O)[nH]1	-13.9% (inactive)	–
C=CCN1C(=O)/C(=C2/Sc3ccc(OC)cc3N2C)SC1=Nc1cccc(O)c1	–	20.6 µM (active)
Cn1c(=O)c2c(nc(NC3CCCC3)n2C)n(C)c1=O	-0.225% (inactive)	–
Cc1ccc(-c2nc(-c3cc4cccc(OCc5cccc(F)c5)c4oc3=O)no2)cc1	–	18.4 µM (active)
COC(=O)c1ccccc1NC(=O)C1CC(=O)N(c2ccc(OC)cc2)C1 (configuration not stated)	-29% (inactive)	–
CC(NC1=CC(=O)c2cccnc2C1=O)C(O)c1ccccc1 (configuration not stated)	-27.2% (inactive)	–
COc1ccc2oc(=O)c(-c3nc4ccccc4o3)cc2c1	–	20.6 µM (active)
COc1cc(NC(=O)c2ccco2)c(C(=O)OCC(=O)c2c[nH]c3ccccc23)cc1OC	-11.7% (inactive)	–
CCn1c2ccccc2c2cc(NC(=O)CNCc3ccccc3OC)ccc21	-24.7% (inactive)	–
CCCOc1ccc(C(=O)Nc2cccc(NC(=O)c3ccc(Cl)cc3Cl)c2)cc1	–	16.4 µM (active)
Cc1cc(NC(=O)/C(C#N)=C/c2ccc(-c3ccc(SC(F)F)cc3)o2)n(-c2ccccc2)n1	–	3.66 µM (active)
CCN(Cc1ccccc1)c1ccc(/C=C(\C#N)c2ccccn2)cc1	-7.46% (inactive)	–
CCOc1ccc(CCNC(=O)c2ccc(Cn3c(=O)c4cccn4c4cccnc43)cc2)cc1	–	16.4 µM (active)
Cc1[nH]c2ccccc2c1/C=C/c1cc[n+](C)cc1	–	1.58 µM (active)
O=S(=O)(Nc1nc2ccccc2nc1N1CCN(c2ccccn2)CC1)c1ccc(Cl)cc1	–	18.4 µM (active)
Cc1cccn2c(=O)c3cc(C#N)c(=NC(=O)c4cccs4)n(CCCOC(C)C)c3nc12	-23.5% (inactive)	–
Cc1cc(C)cc(NC(=S)NC(=O)C2CC2)c1	-4.35% (inactive)	–
Cc1cccc2cc3c(N)c(C(=O)Nc4ccc(N5CCOCC5)cc4)sc3nc12	–	11.2 µM (active)
CN(C)c1ccc(/C=C/c2ccnc3cc(Cl)ccc23)cc1	–	2.91 µM (active)

— PubChem BioAssay AID651814 (National Center for Advancing Translational Sciences (NCATS), 2012)
